Source: PubChem BioAssay (EPA / NIEHS)
Records with an inconclusive call do not appear. A structure can be active in one record and inactive in another. The source made the active and inactive calls. The calls were made as follows: active = hit-call score of the fitted dose curve at least 0.9, where 1 is the maximum; inconclusive = response in the unintended direction; inactive = score below 0.9.

Biological target: Cellular tumor antigen p53 (Homo sapiens) (UniProt P04637)
Test: TOX21_p53_BLA_p4_ratio: Tox21 HCT-116 p53 Agonism Beta-lactamase Assay, Ratio, Phase 4 (AID 2283601)
Summary of the method: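 HCT116 cells carrying an inducible beta-lactamase reporter were plated at 4000 cells/well, rested 5 h, then exposed to compounds in DMSO (217-fold dilution) for 16 h at 37C. CCF4-AM substrate was loaded 2 h at room temperature; 460/530 nm emission ratio scored gain-of-signal versus DMSO.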

Sequence of Cellular tumor antigen p53 (Homo sapiens) (P04637 whole entry, looked up): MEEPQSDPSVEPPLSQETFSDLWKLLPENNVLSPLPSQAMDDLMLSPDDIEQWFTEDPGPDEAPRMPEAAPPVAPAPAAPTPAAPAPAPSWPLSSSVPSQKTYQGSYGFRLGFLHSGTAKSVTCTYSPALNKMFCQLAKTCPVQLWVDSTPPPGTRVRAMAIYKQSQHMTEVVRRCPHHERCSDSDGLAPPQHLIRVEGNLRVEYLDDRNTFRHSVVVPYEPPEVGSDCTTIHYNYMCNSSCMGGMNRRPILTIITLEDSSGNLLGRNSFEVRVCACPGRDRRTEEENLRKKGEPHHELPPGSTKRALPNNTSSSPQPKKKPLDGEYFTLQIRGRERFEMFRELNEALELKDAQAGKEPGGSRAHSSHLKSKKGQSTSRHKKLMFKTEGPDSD

SMILES | outcome | AC50
Cc1ccccc1[N+](=O)[O-] | inactive | 
Cc1cc2c3c(c1)C(c1ccccc1)=N[C@@H](NC(=O)c1ccncc1)C(=O)N3CC2 | inactive | 
CCOP(=S)(OCC)SCSC(C)(C)C | inactive | 
Cc1ccccc1O | inactive | 
CC1=C2C[C@H]3[C@@H](CC=C4C[C@@H](O)CC[C@@]43C)[C@@H]2CC[C@]12O[C@@H]1C[C@H](C)CN[C@H]1[C@H]2C | inactive | 
CCCN(CCC)N=O | inactive | 
O=C(O)C(F)(F)C(F)(F)C(F)(F)C(F)(F)C(F)(F)F | inactive | 
Oc1ccc(Cl)cc1Cl | inactive | 
O=S(=O)(O)C(F)(F)C(F)(F)C(F)(F)C(F)(F)F | inactive | 
COc1ccc(O)c(C(C)(C)C)c1 | inactive | 86.1 µM (active)
c1ccc(-c2ccccc2)cc1 | inactive | 
Cc1cc(O)ccc1Cl | inactive | 
C1CC2OC2CC1C1CO1 (stereo unspecified) | inactive | 
O=C(NC(=O)c1cc(F)c(F)cc1Cl)Nc1cc(F)ccc1N1CCC(C(=O)O)CC1 | inactive | 
Nn1cnnc1 | inactive | 
O=C(O)C(F)(F)C(F)(F)C(F)(F)C(F)(F)C(F)(F)C(F)(F)C(F)(F)C(F)(F)C(F)(F)F | inactive | 
CCCCCCCCOC(=O)c1ccccc1C(=O)OCCCCCCCC | inactive | 
Clc1ccc(C(Cl)(Cl)Cl)cc1 | inactive | 
C=CC(N)=O | inactive | 
Cc1cccc(C)c1N | inactive | 
CC#Cc1cc(C)nc(Nc2ccccc2)n1 | inactive | 
CCCCCCOC(=O)c1ccccc1C(=O)OCCCCCC | inactive | 
ClC1=C(Cl)[C@]2(Cl)[C@@H]3[C@@H]4C[C@@H]([C@H]5O[C@@H]45)[C@@H]3[C@@]1(Cl)C2(Cl)Cl | inactive | 
CCOCCOC(C)=O | inactive | 
CCCCCCCCCc1ccc(O)cc1 | inactive | 
